# Data published in PubChem BioAssay (Tox21).
# “And” between values parts separate entries of the source, which are not always exact repeats. Identical values can stand only once. Inconclusive results are not listed. Entries that show only a call come without a potency. Some structures have more than one record in an assay (separate samples or runs), and their calls can disagree. The source made the active and inactive calls. Unless noted, the call rests on the fitted dose curve; in most records, active means well fitted curve in the direction sought with a large enough effect in the repeat runs; inconclusive means weak or mixed curves; inactive means no such curve, though single readings can be large; an effect the other way counts as inactive or inconclusive.
# Columns and labels:
# [1] = qHTS assay to identify small molecule agonists of the hypoxia (HIF-1) signaling pathway - cell viability counter screen (AID 1224844; calls by dose curve; further: nearly all actives have a fitted effect of over 50% in size)
# Outline: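 ME-180 HRE-bla cells, 2,000/well, 0.5% dialyzed FBS; 5 hr settle, 17 hr compound at 37C/5% CO2; CCF4-AM reporter read first, then CellTiter-Glo luminescence after 30 min RT.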
# [2] = qHTS assay to identify small molecule agonists of H2AX (AID 1224845; active means well fitted activation curve with a large enough effect in the signal ratio in the repeat runs, not every such curve was filed as active; the % refers to the signal ratio)
# Outline: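 Phospho-H2AX Ser139 measured by HTRF (ex 320 nm; em 665 and 620 nm) after 24 hr antibody incubation. Compounds, 15 concentrations, 0.76% DMSO, were applied to CHO-K1 cells for 3hr at 37C before lysis.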
# [3] = qHTS assay to identify small molecule agonists of the hypoxia (HIF-1) signaling pathway (AID 1224846; active means well fitted activation curve with a large enough effect in the signal ratio in the repeat runs, not every such curve was filed as active; the % refers to the signal ratio)
# Outline: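 Cell line: CellSensor HRE-bla ME-180; 2,000 cells/well; 0.5% dialyzed FBS; 5 h preincubation; DMSO compound pin transfer; 17 h, 37C, 5% CO2; CCF4-AM added; bla FRET signal scored for activation.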
# [4] = qHTS assay to identify small molecule agonists of H2AX - cell viability counter screen (AID 1224847; calls by dose curve; further: nearly all actives have a fitted effect of over 30% in size; further: potency means the concentration at half of the fitted maximal effect)
# Outline: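 Compounds tested at 15 concentrations were incubated 3 hr at 37C with wild-type CHO-K1 cells; cellular ATP-based luminescence (CellTiter-Glo) indicated viability.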
# [5] = qHTS RealTime-Glo MT Cell Viability Assay in HepG2 cells - 24 hour (AID 1224867); further: nearly all actives have a fitted effect of over 50% in size; further: potency means the concentration at half of the fitted maximal effect
# Outline: (§1)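 qHTS, HepG2, 600 cells/well, RealTime-Glo (NanoLuc + prosubstrate) added with cells; 5 h preincubation; DMSO compound addition; 37 C; luminescence at 0/8/16/24/32/40 h.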
# [6] = qHTS RealTime-Glo MT Cell Viability Assay in HEK293 cells - 32 hour (AID 1224868); further: nearly all actives have a fitted effect of over 50% in size; further: potency means the concentration at half of the fitted maximal effect
# Outline: (§2)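 Assay medium contained NanoLuc luciferase plus cell-permeant prosubstrate, added with HEK293 cells at 600 cells/well. After 5 h at 37 C/5% CO2 compounds were added; plates stayed at 37 C for 40 h with serial luminescence reads.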
# [7] = qHTS RealTime-Glo MT Cell Viability Assay in HepG2 cells - 40 hour (AID 1224870); further: nearly all actives have a fitted effect of over 50% in size; further: potency means the concentration at half of the fitted maximal effect
# Outline: (§3)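 Real-time viability: cells seeded at 600 per well together with NanoLuc and cell-permeant prosubstrate, compounds added after 5 h incubation. Luminescence tracked at 0, 8, 16, 24, 32 and 40 h of exposure.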
# [8] = A CellTox Green Cytotoxicity Assay to monitor cytotoxicity in HEK293 cells - 40 hour (AID 1224871); further: nearly all actives have a fitted effect of over 45% in size; further: potency means the concentration at half of the fitted maximal effect
# Outline: (§4)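 Nonlytic real-time cytotoxicity: HEK293 + CellTox Green reagent plated, 5 h preincubation, pintool compound addition (23 nL in DMSO), 37 C for 40 h, fluorescence measured at successive time points.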
# [9] = qHTS RealTime-Glo MT Cell Viability Assay in HEK293 cells - 16 hour (AID 1224872); further: nearly all actives have a fitted effect of over 50% in size; further: potency means the concentration at half of the fitted maximal effect
# Outline: as §2
# [10] = qHTS RealTime-Glo MT Cell Viability Assay in HepG2 cells - 8 hour (AID 1224873); further: nearly all actives have a fitted effect of over 55% in size; further: potency means the concentration at half of the fitted maximal effect
# Outline: as §3
# [11] = qHTS RealTime-Glo MT Cell Viability Assay in HEK293 cells - 40 hour (AID 1224874); conditions: RealTime-Glo luminescence; max response: stronger effect = lower value; further: nearly all actives have a fitted effect of over 50% in size; further: potency means the concentration at half of the fitted maximal effect
# Outline: (§5)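 Cells were seeded together with NanoLuc luciferase and a prosubstrate that viable cells reduce to a luciferase substrate. After a 5 h incubation at 37 C/5% CO2, compounds were added and luminescence was measured repeatedly during 40 h of treatment.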
# [12] = A CellTox Green Cytotoxicity Assay to monitor cytotoxicity in HEK293 cells - 24 hour (AID 1224875); further: nearly all actives have a fitted effect of over 45% in size; further: potency means the concentration at half of the fitted maximal effect
# Outline: as §4
# [13] = A CellTox Green Cytotoxicity Assay to monitor cytotoxicity in HepG2 cells - 16 hour (AID 1224876); further: nearly all actives have a fitted effect of over 45% in size; further: potency means the concentration at half of the fitted maximal effect
# Outline: (§6)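 Read-out is fluorescence of a cyanine dye excluded from live cells that stains DNA of dead HepG2 cells, with signal proportional to cytotoxicity. Plates were read at 0, 8, 16, 24, 32 and 40 h after compound addition.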
# [14] = qHTS RealTime-Glo MT Cell Viability Assay in HepG2 cells - 32 hour (AID 1224877); further: nearly all actives have a fitted effect of over 55% in size; further: potency means the concentration at half of the fitted maximal effect
# Outline: as §1
# [15] = A CellTox Green Cytotoxicity Assay to monitor cytotoxicity in HepG2 cells - 24 hour (AID 1224878); further: nearly all actives have a fitted effect of over 45% in size; further: potency means the concentration at half of the fitted maximal effect
# Outline: as §6
# [16] = A CellTox Green Cytotoxicity Assay to monitor cytotoxicity in HepG2 cells - 40 hour (AID 1224879); further: nearly all actives have a fitted effect of over 40% in size; further: potency means the concentration at half of the fitted maximal effect
# Outline: as §6
# [17] = qHTS RealTime-Glo MT Cell Viability Assay in HEK293 cells - 0 hour (AID 1224880)
# Outline: as §5
# [18] = A CellTox Green Cytotoxicity Assay to monitor cytotoxicity in HEK293 cells - 0 hour (AID 1224869); further: nearly all actives have a fitted effect of over 50% in size
# Outline: as §4
# [19] = qHTS assay to identify small molecule antagonists of the estrogen related receptor (ERR) signaling pathway from Tox21 library (AID 1224848)
# Outline: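 Reading was by luminescence 30 min after ONE-Glo addition. Before that, ERR cells at 2,000 per well had rested 6 h at 37 C/5% CO2 and then received pin-tooled compounds in DMSO for 18 h at 37 C.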
# [20] = qHTS assay to identify small molecule agonists of the estrogen related receptor (ERR) signaling pathway from Tox21 library (AID 1224849; calls by dose curve; further: nearly all actives have a fitted effect of over 15% in size); conditions: ERR reporter cell line, ONE-Glo luciferase, 18 h; at 92.4 µM (top of the series) unless noted
# Outline: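 ERR cells, 6 h pre-incubation 37 C/5% CO2; cpd in DMSO pinned; 18 h 37 C; ONE-Glo added, 30 min RT; luminescence read. Agonist mode, qHTS.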
structure (smiles),measurement,setting,value
SCc1ccco1,Potency,[1],inactive
same,Potency,[2],inactive
same,outcome,[3],inactive
same,Potency,[4],inactive
same,Potency,[5],inactive
same,Potency,[6],inactive
same,Potency,[7],inactive
same,Potency,[8],inactive
same,Potency,[9],inactive
same,Potency,[10],inactive
same,max response,[11],-11.9% (inactive)
same,Potency,[12],inactive
same,Potency,[13],inactive
same,Potency,[14],inactive
same,Potency,[15],inactive
same,Potency,[16],inactive
same,Potency,[17],inactive
O=C(O)COc1nc(Cl)c(Cl)cc1Cl,Potency,[1],inactive
same,Potency,[2],inactive
same,outcome,[3],inactive
same,Potency,[4],inactive
same,Potency,[5],inactive
same,Potency,[7],inactive
same,Potency,[9],inactive
same,Potency,[10],inactive
same,Potency,[13],12.6 µM (active)
same,Potency,[14],inactive
same,Potency,[16],inactive
same,Potency,[17],inactive
CC(=O)c1ccc(-c2ccccc2)cc1,Potency,[1],inactive
same,Potency,[2],inactive
same,outcome,[3],inactive
same,Potency,[4],inactive
same,Potency,[5],inactive
same,Potency,[6],inactive
same,Potency,[7],inactive
same,Potency,[8],inactive
same,Potency,[9],inactive
same,max response,[11],-11.1% (inactive)
same,Potency,[12],inactive
same,Potency,[13],inactive
same,Potency,[14],inactive
same,Potency,[15],inactive
same,Potency,[16],inactive
same,Potency,[17],inactive
CN(C)[C@@H]1C(=O)C(C(N)=O)=C(O)[C@@]2(O)C(=O)C3=C(O)c4c(O)ccc(Cl)c4[C@@](C)(O)[C@H]3C[C@@H]12,Potency,[1],inactive
same,Potency,[2],inactive
same,outcome,[3],inactive
same,Potency,[4],inactive
same,Potency,[5],inactive
same,Potency,[18],inactive
same,Potency,[7],inactive
same,Potency,[8],inactive
same,Potency,[9],inactive
same,Potency,[10],inactive
same,Potency,[12],inactive
same,Potency,[13],inactive
same,Potency,[14],inactive
same,Potency,[15],inactive
same,Potency,[16],inactive
same,Potency,[17],inactive
ClC(Cl)=C(Cl)Cl,Potency,[1],inactive
same,Potency,[2],inactive
same,outcome,[3],inactive
same,Potency,[4],inactive
same,Potency,[5],inactive
same,Potency,[18],inactive
same,Potency,[7],inactive
same,Potency,[8],inactive
same,Potency,[9],inactive
same,Potency,[10],inactive
same,max response,[11],0.0111% (inactive)
same,Potency,[12],inactive
same,Potency,[13],inactive
same,Potency,[14],inactive
same,Potency,[15],inactive
same,Potency,[16],inactive
same,Potency,[17],inactive
CC(C)(C)c1cc([N+](=O)[O-])cc(C(C)(C)C)c1O,Potency,[1],inactive
same,Potency,[2],inactive
same,outcome,[3],inactive
same,Potency,[19],2.73 µM (active)
same,"activity change, positive = activation",[20],-56.9% (inactive)
same,Potency,[5],inactive
same,Potency,[6],6.92 µM (active)
same,Potency,[18],inactive
same,Potency,[7],inactive
same,Potency,[11],6.92 µM (active)
same,Potency,[12],inactive
same,Potency,[13],inactive
same,Potency,[14],inactive
same,Potency,[17],inactive
CCCCCCCCCCCCCCCC[N+](C)(C)C,Potency,[1],inactive
same,Potency,[2],inactive
same,Potency,[4],54.6 µM (active) and 101 µM (active) and 49.2 µM (active)
same,Potency,[5],inactive and 49 µM (active) and 23.9 µM (active)
same,Potency,[18],inactive
same,Potency,[7],24.5 µM (active) and 21.3 µM (active)
same,Potency,[8],23.7 µM (active) and 43.6 µM (active) and 23.9 µM (active)
same,Potency,[9],10.6 µM (active) and 21.9 µM (active)
same,Potency,[10],inactive and 49 µM (active)
same,Potency,[11],8.4 µM (active) and 21.9 µM (active) and 9.52 µM (active)
same,Potency,[12],23.7 µM (active) and 43.6 µM (active) and 19 µM (active)
same,Potency,[13],23.7 µM (active) and 49 µM (active) and 23.9 µM (active)
same,Potency,[14],43.6 µM (active) and 23.9 µM (active)
same,Potency,[15],21.1 µM (active) and 23.9 µM (active)
same,Potency,[16],21.1 µM (active) and 13.8 µM (active) and 21.3 µM (active)
